According to the supplement of paper PMC9135407:
Values joined by “and” are separate entries in the source; they are usually repeats but may differ in a detail not shown here. Equal entries are not always repeated. Structures can show the parent of a compound that is named as a salt. Hit rate of the full screen: of about 5,800 compounds, about 620 (11%) showed activity. For the sample, actives were picked, then their nearest neighbours and some compounds at random. A number with no mark means an inactive call.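 The calls were made as follows: active = score above a cut-off or among the top three wells of a plate; in these data no inactive exceeds 0.85.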

Tested on: primary human hepatic stellate cells (donor 1)
Assay: scaled lipid accumulation score (0 = DMSO-like, 1 = nortriptyline-like); higher = stronger HSC inactivation (lipid re-accumulation), active = hit call of the paper
Conditions: 48 h
[1] = library stock concentration: 10 mM
[2] = library stock concentration: 1 mM
[3] = library stock concentration: 3.33 mM
[4] = library stock concentration: 80 uM
[5] = library stock concentration: 400 uM
[6] = library stock concentration: 2 mM

With `CC1c2ccccc2CN1CC1=NCCN1` (stereo not given) the “scaled lipid accumulation score” value [1] was 0.014.

`CCCCC[C@H](O)/C=C/[C@H]1C2COC(C2)[C@@H]1C/C=C/CCCC(=O)O` (stereo not given in full) was tested, and the “scaled lipid accumulation score” value [2] was no more than 0.

For `CC[C@@H](C)Nc1cc(C(=O)NC2CC3CCC(C2)N3c2ccc(C(=O)C3CC3)cn2)c(C)cc1C(N)=O` (stereo not given in full), the “scaled lipid accumulation score” value [1] was 0.853 (active).

For `CC[C@@H](C)Nc1cc(C(=O)N[C@H]2C[C@H]3CC[C@@H](C2)N3c2ccc(C(=O)C3CC3)cn2)c(C)cc1C(N)=O`, the “scaled lipid accumulation score” value [3] was 0.762.

`NC(=O)c1ccc[n+]([C@@H]2O[C@H](COP(=O)([O-])OP(=O)(O)OC[C@H]3O[C@@H](n4cnc5c(N)ncnc54)[C@H](OP(=O)(O)O)[C@@H]3O)[C@@H](O)[C@H]2O)c1` [Sodium beta-nicotinamide adenine dinucleotide phosphate] was tested, and the “scaled lipid accumulation score” value [1] was no more than -0.027.

For `CC1Nc2ccc(Cl)cc2S(=O)(=O)N1` (stereo not given), the “scaled lipid accumulation score” value [1] was no more than -0.006.

For `CC(=O)c1ncc([C@@H](O)[C@H](O)[C@H](O)CO)[nH]1` [2-Acetyl-5-tetrahydroxybutyl Imidazole], the “scaled lipid accumulation score” value [2] was no more than 0.

In the case of `COc1ccc(/C=C/c2nc(NCCCN(C)C)c3ccccc3n2)cc1`, the “scaled lipid accumulation score” value [1] is reported as 0.387.

`Cc1[nH]c2ccccc2c1CCNCc1ccc(/C=C/C(=O)NO)cc1` [Panobinostat (LBH589)] was tested, and the “scaled lipid accumulation score” value [3] was 0.728 and the “scaled lipid accumulation score” value [1] was 0.587.

`O=c1cc(N2CCNCC2)oc2c(-c3ccccc3)cccc12` [listing 1 of 2 here] was tested, and the “scaled lipid accumulation score” value [1] was 1.28 (active).

With `O=c1cc(N2CCOCC2)oc2c(-c3ccccc3)cccc12` [LY-294,002 hydrochloride] the “scaled lipid accumulation score” value [1] was 0.089.

In the case of `O=c1cc(N2CCNCC2)oc2c(-c3ccccc3)cccc12` [listing 2 of 2 here], the “scaled lipid accumulation score” value [3] is reported as 0.39.

With `O=c1cc(N2CCOCC2)oc2c(-c3ccccc3)cccc12` the “scaled lipid accumulation score” value [2] was 0.001, the “scaled lipid accumulation score” value [3] was no more than 0 and the “scaled lipid accumulation score” value [1] was ≤ 0 and 0.005. The “scaled lipid accumulation score” value (library stock concentration: 16.3 mM) was no more than -0.012.

`CCC1(O)CC2CN(CCc3c([nH]c4ccccc34)[C@@](C(=O)OC)(c3cc4c(cc3OC)N(C)C3[C@]45CCN4CC=C[C@@](CC)([C@@H](OC(C)=O)[C@]3(O)C(=O)OC)[C@H]45)C2)C1.O=S(=O)(O)O` (stereo not given in full) [Vinblastine sulfate salt] was tested, and the “scaled lipid accumulation score” value [1] was 0.877 (active).

With `CC[C@]1(O)C[C@H]2CN(CCc3c([nH]c4ccccc34)[C@@](C(=O)OC)(c3cc4c(cc3OC)N(C)[C@H]3[C@@](O)(C(=O)OC)[C@H](OC(C)=O)[C@]5(CC)C=CCN6CC[C@]43[C@@H]65)C2)C1.O=S(=O)(O)O` [Vinblastine sulfate] the “scaled lipid accumulation score” value [1] was 1.67 (active).

With `CCCCCCCCCCCCCCCCCC(=O)OC(CC(=O)O)C[N+](C)(C)C` (racemic) [DL-Stearoylcarnitine chloride] the “scaled lipid accumulation score” value [1] was 0.037.

`CCCCCCCCCCCCCCCC(=O)OC[C@H](O)[C@H]1OC(=O)C(O)=C1O` [Ascorbyl palmitate] was tested, and the “scaled lipid accumulation score” value (library stock concentration: 4.8 mM) was 0.002.

`CC(=O)N[C@@H](CCC(=O)O)C(=O)O` [Acetylglutamic acid] was tested, and the “scaled lipid accumulation score” value [1] was no more than 0.

In the case of `CCCCN1CCCC1CNC(=O)c1cc(C#N)c2ccccc2c1OC` (stereo not given) [Nafadotride], the “scaled lipid accumulation score” value [1] is reported as 0.668 and 0.214.

For `CS(=O)(=O)c1ccc(-c2nc(-c3ccc(F)cc3)c(-c3ccncc3)[nH]2)cc1`, the “scaled lipid accumulation score” value [3] was no more than 0.

`CN(C)CC[C@@H](c1ccc(Br)cc1)c1ccccn1` was tested, and the “scaled lipid accumulation score” value [1] was no more than 0.

In the case of `O=C1NCCc2[nH]c(-c3ccncc3)cc21`, the “scaled lipid accumulation score” value [4] is reported as no more than -0.016, the “scaled lipid accumulation score” value [5] is reported as 0.1 and the “scaled lipid accumulation score” value [6] is reported as 0.125. The “scaled lipid accumulation score” value [3] was no more than 0 and the “scaled lipid accumulation score” value [1] was 0.19.

`CCCCCCCCCCCCCC(=O)O` [Myristic Acid] was tested, and the “scaled lipid accumulation score” value [2] was no more than 0.

With `Cn1c(=O)c(-c2c(Cl)cccc2Cl)cc2cnc(Nc3ccc(N4CCOCC4)cc3)nc21` the “scaled lipid accumulation score” value [1] was no more than 0.

`c1cn2cc(-c3ccc4cn[nH]c4c3)nc(Nc3ccc(N4CCOCC4)cc3)c2n1` [Entospletinib] [listing 1 of 2 here] was tested, and the “scaled lipid accumulation score” value [4] was no more than 0 and the “scaled lipid accumulation score” value [5] was 0.023.

`Cc1cc(N2CCOCC2)ccc1Nc1nc(NC2CCCCC2)c2[nH]cnc2n1` was tested, and the “scaled lipid accumulation score” value [3] was 0.091 and the “scaled lipid accumulation score” value [1] was no more than 0.

With `c1cn2cc(-c3ccc4cn[nH]c4c3)nc(Nc3ccc(N4CCOCC4)cc3)c2n1` [Entospletinib] [listing 2 of 2 here] the “scaled lipid accumulation score” value [6] was 1.2 (active) and the “scaled lipid accumulation score” value [1] was 1.21 (active).

`c1nc2c(NC3CCCCC3)nc(Nc3ccc(N4CCOCC4)cc3)nc2[nH]1` [Reversine] was tested, and the “scaled lipid accumulation score” value [3] was no more than 0.

`c1cn2cc(-c3ccc4cn[nH]c4c3)nc(Nc3ccc(N4CCOCC4)cc3)c2n1` was tested, and the “scaled lipid accumulation score” value [3] was 1.04 (active) and the “scaled lipid accumulation score” value [1] was 0.944 (active).

For `C[N+](C)(C)CCOP(=O)(O)OP(=O)([O-])OC[C@H]1O[C@@H](n2ccc(N)nc2=O)[C@H](O)[C@@H]1O` [Citicoline], the “scaled lipid accumulation score” value [1] was no more than -0.027.

For `C[N+](C)(C)CCOP(=O)(O)OP(=O)([O-])OC[C@H]1O[C@@H](n2ccc(N)nc2=O)[C@H](O)[C@@H]1O` [Cytidine 5'-diphosphocholine sodium salt hydrate], the “scaled lipid accumulation score” value [1] was no more than -0.07.

`CO[C@H]1C=C[C@@]23c4cc5c(cc4CN(C[C@@H]2O)[C@H]3C1)OCO5` [Crinamine] was tested, and the “scaled lipid accumulation score” value [1] was 0.74.

For `Cc1ccc(Nc2cc(-c3cccc(N4C(=O)c5ccccc5C4=O)c3)ncn2)cc1NS(C)(=O)=O`, the “scaled lipid accumulation score” value [4] was 0.083, the “scaled lipid accumulation score” value [5] was no more than -0.016 and the “scaled lipid accumulation score” value [6] was no more than -0.016. The “scaled lipid accumulation score” value [1] was 0.08.

With `CCCCCC(O)/C=C/C1C(O)CC(O)C1CCCCC(CC(=O)O)OC` (stereo not drawn) [3-methoxy Prostaglandin F1.alpha.] the “scaled lipid accumulation score” value [2] was no more than 0.

For `CCCCCCCCCCCCCCC(=O)N[C@H]1CCOC1=O` [N-pentadecanoyl-L-Homoserine lactone], the “scaled lipid accumulation score” value [2] was no more than 0.

In the case of `c1ccc2c(c1)CCC[C@H]2Nc1nc2ccccc2[nH]1` [NS8593 hydrochloride], the “scaled lipid accumulation score” value [1] is reported as 0.362.

In the case of `CCCCNC(=O)NS(=O)(=O)c1ccc(CO)cc1` [4-hydroxy Tolbutamide], the “scaled lipid accumulation score” value [2] is reported as 0.012.

`COc1ccc(NS(=O)(=O)c2ccc(I)cc2)cc1N1CCN(C)CC1` was tested, and the “scaled lipid accumulation score” value [1] was 0.604.

In the case of `COc1ccc(NS(=O)(=O)c2sc3ccc(Cl)cc3c2C)cc1N1CCNCC1` [listing 1 of 2 here], the “scaled lipid accumulation score” value [3] is reported as 0.383.

In the case of `COc1ccc(NS(=O)(=O)c2sc3ccc(Cl)cc3c2C)cc1N1CCNCC1` [listing 2 of 2 here], the “scaled lipid accumulation score” value [1] is reported as 1.31 (active).

For `CCCCCCCCCCCCCCCCCCCCCC(=O)NCCO` [Docosanoyl Ethanolamide], the “scaled lipid accumulation score” value [2] was no more than 0.

For `COc1ccc2c(c1)CCC1C2CC[C@@]2(C)C1CC[C@@H]2NCCCCCCN1C(=O)CCC1=O` (stereo not given in full), the “scaled lipid accumulation score” value [1] was 0.875 (active).

For `C[C@]12CC[C@@H]3c4ccc(OC(=O)c5ccccc5)cc4CC[C@H]3[C@@H]1CC[C@@H]2O` [Estradiol Benzoate], the “scaled lipid accumulation score” value [3] was no more than 0 and the “scaled lipid accumulation score” value [1] was 0.155.

`C[C@]12CC[C@@H]3c4ccc(OC(=O)c5ccccc5)cc4CC[C@H]3[C@@H]1CC[C@@H]2O` [Estradiol benzoate] was tested, and the “scaled lipid accumulation score” value (library stock concentration: 5.3 mM) was no more than 0.

With `COc1ccc2c(c1)CCC1C2CCC2(C)C(NCCCCCCN3C(=O)C=CC3=O)CCC12` (stereo not given) the “scaled lipid accumulation score” value [2] was no more than 0 and the “scaled lipid accumulation score” value [1] was 0.397.

`CN1c2cc(O)c(N=NC(N)=O)cc2CC1S(=O)(=O)O` (stereo not given) [Carbazochrome sodium sulfonate (AC-17)] was tested, and the “scaled lipid accumulation score” value [3] was no more than 0 and the “scaled lipid accumulation score” value [1] was no more than 0.

With `c1ccc(CNc2nc(NCc3ccccc3)c3ccccc3n2)cc1` the “scaled lipid accumulation score” value [3] was 0.706 and the “scaled lipid accumulation score” value [1] was 0.074.

With `CC(=O)NCCCCCC(=O)O` [Acexamic acid] the “scaled lipid accumulation score” value [1] was 0.236.

`CC(C)CCOc1ccc(NC(=S)Nc2ccc(OCCC(C)C)cc2)cc1` [Thiocarlide] was tested, and the “scaled lipid accumulation score” value [2] was no more than 0.

`CN1C(=O)CC[C@H]1c1cccnc1` [(-)-Cotinine] was tested, and the “scaled lipid accumulation score” value [1] was ≤ 0 and 0.057.

`CN1C(=O)CC[C@H]1c1cccnc1` [Cotinine (-)] was tested, and the “scaled lipid accumulation score” value was no more than 0.

For `CN1C(=O)CC[C@H]1c1cccnc1` [Cotinine], the “scaled lipid accumulation score” value [1] was no more than 0 and the “scaled lipid accumulation score” value (library stock concentration: 11.3 mM) was no more than -0.001.

In the case of `O=c1ccc2cc(O)c(O)cc2o1` [Esculetin], the “scaled lipid accumulation score” value is reported as no more than 0 and the “scaled lipid accumulation score” value [1] is reported as no more than 0.

In the case of `O=Nc1ccc2oc(=O)ccc2c1` [6-Nitroso-1,2-benzopyrone], the “scaled lipid accumulation score” value [1] is reported as 0.9 (active).

For `O=c1ccc2ccccc2o1` [Coumarin], the “scaled lipid accumulation score” value [3] was no more than 0 and the “scaled lipid accumulation score” value [1] was ≤ 0 and 0.012.

`CC(C)n1c(/C=C/C(O)CC(O)CC(=O)O)c(-c2ccc(F)cc2)c2ccccc21` (stereo not given) [fluvastatin] was tested, and the “scaled lipid accumulation score” value [1] was 0.549.

For `CC(C)n1c(/C=C/C(O)CC(O)CC(=O)O)c(-c2ccc(F)cc2)c2ccccc21` (stereo not given) [Fluvastatin sodium salt], the “scaled lipid accumulation score” value was 0.403.

In the case of `CC(C)n1c(/C=C/C(O)CC(O)CC(=O)O)c(-c2ccc(F)cc2)c2ccccc21` (stereo not given) [Fluvastatin Sodium], the “scaled lipid accumulation score” value [3] is reported as 0.188 and the “scaled lipid accumulation score” value [1] is reported as 0.219.

`COc1cc(C)c(Cc2cnc(N)nc2N)cc1OC` was tested, and the “scaled lipid accumulation score” value [1] was no more than 0.

`CCN(CCO)CCCC(C)Nc1ccnc2cc(Cl)ccc12` (stereo not given) [Hydroxychloroquine sulfate] was tested, and the “scaled lipid accumulation score” value [1] was 0.161.

For `CCN(CC)Cc1cc(Nc2ccnc3cc(Cl)ccc23)ccc1O.Cl.Cl.O.O` [Amodiaquin dihydrochloride dihydrate], the “scaled lipid accumulation score” value was 1.22 (active).

In the case of `CCN(CC)CCCC(C)Nc1ccnc2cc(Cl)ccc12` (stereo not given) [Chloroquine phosphate], the “scaled lipid accumulation score” value (library stock concentration: 6.3 mM) is reported as 0.285.

In the case of `O=C(OCC(O)CO)c1ccccc1Nc1ccnc2cc(Cl)ccc12` (stereo not given) [Glafenine], the “scaled lipid accumulation score” value [1] is reported as no more than 0.

In the case of `O=C(OCC(O)CO)c1ccccc1Nc1ccnc2cc(Cl)ccc12` (stereo not given) [Glafenine hydrochloride], the “scaled lipid accumulation score” value is reported as no more than 0.

With `Clc1ccc2c(N3CCN(CCCN4CCN(c5ccnc6cc(Cl)ccc56)CC4)CC3)ccnc2c1` [Piperaquine tetraphosphate tetrahydrate] the “scaled lipid accumulation score” value [1] was 0.316.

In the case of `CCN(CC)CCCC(C)Nc1ccnc2cc(Cl)ccc12` (stereo not given) [Chloroquine diphosphate], the “scaled lipid accumulation score” value is reported as 0.679 and the “scaled lipid accumulation score” value [1] is reported as ≤ 0 and 0.428.
